Here are results for 25 compounds from PubChem BioAssay (NCATS).

SMILES strings stand for the structures. Inconclusive results are not listed. Values without a mark were called inactive. Calls of active or inactive are those of the source. The call rests on the fitted dose curve; in most records, active means well fitted curve in the direction sought with a large enough effect; inconclusive means small, poorly fitted or top-dose-only effect, or another doubt; inactive means no such curve, though single readings can be large; an effect the other way counts as inactive or inconclusive. Where a SMILES comes first, the peptide text is derived from it. [ ]: non-standard residue; d: D form. PhLac = O=C(O)[CH](O)Cc1ccccc1; NMeV = CN[CH](C(=O)O)C(C)C

A short description of assay [1]: P-glycoprotein substrates identified in KB-3-1 adenocarcinoma cell line, qHTS therapeutic library screen (AID 1346986). Further: nearly all actives have a fitted effect of over 60% in size. The gist of the method:
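72 h cell-killing screen, 500 cells/well, CellTiter-Glo luminescence. Paired lines KB-3-1/KB-8-5-11; P-gp dependence checked by tariquidar co-treatment and HEK-293 MDR-19 versus empty-vector cells.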
(In qHTS, concentration-response curves come from the screen itself.)

Assay [2] is described as follows: P-glycoprotein substrates identified in KB-8-5-11 adenocarcinoma cell line, qHTS therapeutic library screen (AID 1346987). Further: nearly all actives have a fitted effect of over 65% in size. On activity change, negative = cytotoxicity: series mostly up to about 44 µM; on the % scale 0 is the no-effect control and ±100 the full control effect. An outline of the steps:
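Compounds are pinned in dose-response onto KB-8-5-11 cells (500 cells/well, colchicine-free medium) and left 72 h at 37 degree C. CellTiter-Glo luminescence then yields AC50 values.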

For the compound `COC1C2=C(COC2=O)C2(C)CCCC(C)(CO)C2C1OC(=O)c1ccccc1` (stereo not given), the Potency result in assay [1] and in assay [2] was “inactive” throughout.
As for `C[C@@H](O)[C@H](N)C(=O)N1CCC[C@H]1C(=O)N1CCC[C@H]1C(=O)N[C@H](C(N)=O)[C@@H](C)O` (H-TPPT-NH2), the outcome in assay [1] and in assay [2] was “inactive [at 9.29 µM]” throughout.
`C/C(=C\CO)CC/C=C(\C)C(=O)O[C@H]1[C@H](OC2OC=C(C(=O)O)C3CCC(C)(O)C23)O[C@H](CO)[C@@H](O)[C@@H]1O` (stereo not given in full): the Potency entry in assay [1] and in assay [2] was “inactive” each time.
Turning to `CC(/C=C/C1(O)C(C)(C)CC(O)CC1(C)O)OC1OC(CO)C(O)C(O)C1O` (stereo not given), the Potency result in assay [1] and in assay [2] was “inactive” in each case.
In the case of `CC(c1c[nH]c2ccccc12)C(O)C(=O)O` (stereo not given), the Potency entry in assay [1] and in assay [2] was “inactive” in each case.
Regarding `COc1cc(C(C)=O)ccc1O[C@@H]1O[C@H](CO[C@@H]2O[C@@H](C)[C@H](O)[C@@H](O)[C@H]2O)[C@@H](O)[C@H](O)[C@H]1O`, the Potency result in assay [1] and in assay [2] was “inactive” each time.
As for `CC1(C)O[C@@]2(C)CC[C@@H]1C[C@@H]2OC1OC(CO)C(O)C(O)C1O` (stereo not given in full), the Potency result in assay [1] and in assay [2] was “inactive” in each case.
Regarding `NCCCC[C@H](NC(=O)[C@@H]1Cc2ccccc2CN1C(=O)CCC(=O)c1ccccc1)C(=O)NCC(c1ccccc1)c1ccccc1`, the Potency result in assay [1] and in assay [2] was “inactive” throughout.
With `C=C1[C@H]2[C@H](O[C@@H]3O[C@H](COC(=O)/C=C/c4cc(OC)c(O)c(OC)c4)[C@@H](O)[C@H](O)[C@H]3O)OC=C(C(=O)O)[C@H]2C[C@@H]1O`, the Potency result in assay [1] and in assay [2] was “inactive” each time.
As for `C[C@H]1CN(C[C@H](Cc2ccccc2)C(=O)NCC(=O)O)CC[C@@]1(C)c1cccc(O)c1`, the Potency result in assay [1] and in assay [2] was “inactive” in each case.
For `CC(C)C(C(=O)N1CCCC1C(=O)O)N(C)C(=O)C(O)Cc1ccccc1` (stereo not given) (H-[PhLac]-[NMeV]-Pro-OH; configuration not given here), the Potency result in assay [1] and in assay [2] was “inactive” throughout.
For `Nc1ncnc2c1ncn2[C@H]1CCCO1`, the Potency entry in assay [1] and in assay [2] was “inactive” throughout.
As for `OC1COC(OCC2OC(OCCc3ccccc3)C(O)C(O)C2O)C(O)C1O` (stereo not given), the Potency entry in assay [1] and in assay [2] was “inactive” throughout.
Turning to `CCOc1ccc(-c2ccc(Cn3c(CC(C)(C)C(=O)O)c(SC(C)(C)C)c4cc(OCc5ccc(C)cn5)ccc43)cc2)cn1`, the Potency result in assay [1] and in assay [2] was “inactive” throughout.
For the compound `CCCC(N[C@@H](C)C(=O)N1[C@H](C(=O)O)C[C@@H]2CCCC[C@@H]21)C(=O)OCC` (stereo not given in full), the Potency result in assay [1] and in assay [2] was “inactive” throughout.
Turning to `C=C[C@H]1[C@H](O[C@@H]2O[C@H](CO[C@@H]3OC[C@](O)(CO)[C@H]3O)[C@@H](O)[C@H](O)[C@H]2O)OC=C2C(=O)OCC[C@H]21`, the Potency entry in assay [1] and in assay [2] was “inactive” in each case.
Turning to `CC1=CC(=O)C2C(C)(C)CC(O)CC2(C)C1CO` (stereo not given), the Potency result in assay [1] and in assay [2] was “inactive” each time.
For the compound `C[C@@H]1O[C@@H](O[C@H]2[C@H](OC(=O)[C@]34CCC(C)(C)C[C@H]3C3=CCC5[C@@]6(C)C[C@H](O)[C@H](O[C@@H]7O[C@H](CO[C@@H]8OC[C@H](O)[C@H](O)[C@H]8O)[C@@H](O)[C@H](O)[C@H]7O)C(C)(C)C6CC[C@@]5(C)[C@]3(C)C[C@H]4O)OC[C@@H](O)[C@@H]2O)[C@H](O)[C@H](O[C@@H]2OC[C@](O)(CO)[C@H]2O)[C@H]1O[C@@H]1OC[C@H](O)[C@H](O[C@@H]2OC[C@@H](O)[C@H](O)[C@H]2O)[C@H]1O` (stereo not given in full), in assay [1], the outcome was “inactive [at 9.29 µM]”. In addition, the activity change, negative = cytotoxicity in assay [2] is 7.52% [at 9.29 µM].
Take `Cn1c(=O)c2nc(/C=C/c3cccc(Cl)c3)n(C)c2n(C)c1=O`: the Potency result in assay [1] and in assay [2] was “inactive” throughout.
Regarding `CCCCS(=O)(=O)Nc1ncnc(OCCOc2ncc(Br)cn2)c1-c1ccc(Br)cc1`, the Potency entry in assay [1] and in assay [2] was “inactive” in each case.
On to `C[C@@H]1O[C@@H](OC[C@H]2O[C@@H](OCCc3ccccc3)[C@H](O)[C@@H](O)[C@@H]2O)[C@H](O)[C@H](O)[C@H]1O`, for which the Potency result in assay [1] and in assay [2] was “inactive” each time.
As to `C[C@@H]1O[C@@H](O[C@@H]2[C@@H](O)[C@@H](O)[C@H](O[C@@H]3[C@@H](O)[C@@H](O[C@]4(CO)O[C@H](CO)[C@@H](O)[C@@H]4OC(=O)/C=C/c4ccc(O)cc4)O[C@H](CO)[C@H]3OC(=O)/C=C/c3ccc(O)cc3)O[C@H]2C)[C@H](O)[C@H](O)[C@H]1O`, the outcome in assay [1] and in assay [2] was “inactive [at 9.29 µM]” each time.
For `CC(=O)O[C@@H]1[C@H](O[C@@H]2O[C@H](CO)[C@@H](O)[C@H](O)[C@H]2O)[C@@H](O[C@@H]2O[C@@H](C)[C@H](O)[C@@H](O[C@@H]3O[C@H](CO)[C@@H](O)[C@H](O)[C@H]3O)[C@H]2O)[C@H](OC(=O)C23CCC4(C)C(=CCC5C6(C)CC(O)C(O[C@@H]7O[C@H](C(=O)O)[C@@H](O)[C@H](O)[C@H]7O)C(C)(C(=O)O)C6CCC54C)C2CC(C)(C)CC3O)O[C@@H]1C` (stereo not given in full), the outcome in assay [1] and in assay [2] was “inactive [at 9.29 µM]” throughout.
In the case of `COCC(=O)N1CCc2cc(-c3csc(NC(=O)c4cc(OC)cc(OC)c4)n3)ccc21`, the Potency entry in assay [1] and in assay [2] was “inactive” each time.
For `CC1OC(OC2C(CO)OC(OCC3OC(OC(=O)C45CCC(C)(C)CC4C4=CCC6C7(C)CCC(OC8OC(C(=O)O)C(O)C(OC9OC(CO)C(O)C(O)C9O)C8O)C(C)(C)C7CCC6(C)C4(C)CC5)C(O)C(O)C3O)C(O)C2O)C(O)C(O)C1O` (stereo not given), the outcome in assay [1] and in assay [2] was “inactive [at 9.29 µM]” each time.
